This note sets out measurements from PubChem BioAssay AID565 (University of Pittsburgh Molecular Library Screening Center, 2006).

The structures appear in SMILES notation. About 1,200 (1.8%) of roughly 65,000 compounds were called active. Cut-off read from the data, not from the text of the source: active = inhibition above about 50%; inactive = the rest. The sample as a whole holds a higher share of actives than the screen did.

This experiment has as its target Gag-Pol polyprotein (Human immunodeficiency virus type 1 group M subtype B (isolate HXB2)) (UniProt P04585). Kind of experiment: HIV-1 RT RNase H inhibitors, primary screen, biochemical, fluorescence (AID 565). Particulars: RT-RNase H RNA/DNA duplex cleavage, at 10 µM, stronger effect = higher value.
As usually defined, the inhibition is the relative decrease from the control value, in per cent. Regarding `COC(=O)c1cc(S(=O)(=O)NC2CCN(Cc3ccccc3)CC2)cn1C`, the inhibition was -1.44% (inactive).

Turning to `COc1ccc(OC)c(Nc2nc(-c3ccc(O)c(O)c3)cs2)c1`, the inhibition was 71.9% (active).

With `CCc1ccc2oc(-c3ccc(N)cc3)nc2c1`, the inhibition was -12.6% (inactive).

For the compound `CCOc1cc(NC(=O)c2ccco2)c(OCC)cc1NC(=O)COc1ccccc1`, the inhibition was 52.4% (active).

In the case of `CCC(=NC1CC(C)(C)NC(C)(C)C1)C1=C(O)CC(C)(C)CC1=O`, the inhibition was -6.23% (inactive).

For the compound `NC(=O)Cn1c(=O)oc2ccccc21`, the inhibition was 96.3% (active).

On to `CCN(CC)C(=O)CSc1nnc(-c2cccc(OC)c2)o1`, for which the inhibition is -4.72% (inactive).

With `Cc1cnc(NC(=O)CSc2nnc(-c3ccc(Cl)cc3Cl)n2N)s1`, the inhibition is 70.1% (active).

As to `CCOC(=O)c1sc(NC(=O)c2cc(S(=O)(=O)N3CCOCC3)ccc2C)nc1C`, the inhibition was 3.07% (inactive).

`Cc1cc(Br)ccc1NC(=O)C1CCCO1` (stereo not drawn): the inhibition is -14.4% (inactive).

Regarding `CCOc1ccc(Nc2oc(Cc3ccccc3)nc2C#N)cc1`, the inhibition is -28.4% (inactive).

With `O=C(Cn1c(=S)nc2ccccn21)N1CCc2ccccc2C1`, the inhibition was -12.1% (inactive).

On to `c1ccc(-n2ncc3c2ncn2c(CSc4nc5ccccc5s4)nnc32)cc1`, for which the inhibition is 63.5% (active).

For the compound `Cc1ccc(-c2nnc(SC(C)C#N)n2N)cc1` (stereo not drawn), the inhibition was -0.02% (inactive).

In the case of `Cc1ccc2cccc(O)c2[n+]1[O-]`, the inhibition was 63.1% (active).

Regarding `CCCc1[nH]nc2c1C(C1CC=CCC1)C(C#N)=C(N)O2` (stereo not drawn), the inhibition was -53.6% (inactive).

As for `CCOC(=O)c1nc(N)sc1C(=O)OCC`, the inhibition is -13.4% (inactive).

Turning to `O=C(CN1CCOCC1)Nc1c(-c2ccccc2)c2cc(Br)ccc2[nH]c1=O`, the inhibition was 9.93% (inactive).

For the compound `CCOC(=O)Cn1c(N)c(C(=O)OC)sc1=S`, the inhibition was 56.2% (active).

In the case of `COc1ccc(COC(=O)c2n[nH]c3ccccc23)cc1F`, the inhibition was -42.8% (inactive).

On to `CC1Oc2ccccc2N(Cc2cccnc2)C1=O` (stereo not drawn), for which the inhibition is -1.88% (inactive).

Regarding `FC(F)(F)c1cc(-c2ccco2)nc(N2CCOCC2)n1`, the inhibition was -9.98% (inactive).

As to `Cc1cc(Nc2ccccc2)n(CCC#N)n1`, the inhibition was -2.42% (inactive).

In the case of `Cn1c(CNc2nc(-c3ccccc3)cs2)nnc1SCC(=O)c1ccccc1`, the inhibition was -5.65% (inactive).

Consider `O=C(COc1ccc(S(=O)(=O)NCCc2ccccc2)cc1)N1CCCC1`, for which the inhibition was -8.41% (inactive).

Take `CCOc1cccc(-c2nnc3sc(COc4ccc(OC)cc4)nn23)c1`: the inhibition was 1.27% (inactive).

Turning to `CCCCC(=O)N(c1ccc(OC)cc1)C1C=CS(=O)(=O)C1` (stereo not drawn), the inhibition is -0.43% (inactive).

In the case of `CCOC(=O)c1c(NC(=O)c2cccs2)sc(C)c1C`, the inhibition is -2.71% (inactive).
